The values that follow come from article PMC11062922 (Nature Chemical Biology, 2023).

Where two headings read alike, the source gives them in different places.

What all share (parameters): species or system human, MV4-11 + K-562 + COLO205 + SK-N-BE2 + OVCAR-8
Experiment [1] concerns CLK1. Conditions: read-out: apparent Kd; compound concentrations:100 nM and 1000 nM (sheet 'Samples'); n = 1.
The subject of experiment [2] is CLK2. The conditions noted are these: read-out: apparent Kd; compound concentrations:100 nM and 1000 nM (sheet 'Samples'); n = 1.
Experiment [3] concerns CLK4. Conditions: read-out: apparent Kd; compound concentrations:100 nM and 1000 nM (sheet 'Samples'); n = 1.
The test system of experiment [4] is GAK. Conditions: read-out: apparent Kd, n = 1.
Experiment [5] has as its system MAPK10. The conditions noted are these: read-out: apparent Kd, n = 1.
Experiment [6] deals with MAPK8. The conditions noted are these: read-out: apparent Kd; compound concentrations:100 nM and 1000 nM (sheet 'Samples'); n = 1.
The test system of experiment [7] is MAPK9. Conditions: read-out: apparent Kd, n = 1.
In experiment [8] the test system is PTK2B. The conditions noted are these: read-out: apparent Kd, n = 1.
The subject of experiment [9] is PTK2. The conditions noted are these: read-out: apparent Kd, n = 1.
Experiment [10] deals with TNK1. Conditions: read-out: apparent Kd, n = 1.
Experiment [11] relates to TTK. Conditions: read-out: apparent Kd; compound concentrations:100 nM and 1000 nM (sheet 'Samples'); n = 1.
The test system of experiment [12] is CDK7. The conditions noted are these: read-out: apparent Kd; compound concentrations: 100 nM and 1000 nM (sheet 'Samples'), CATDS: 6.6688716966174802E-2; n = 1.
In experiment [13] the test system is EPHA4. Conditions: read-out: apparent Kd; compound concentrations: 100 nM and 1000 nM (sheet 'Samples'), CATDS: 4.9130602297819598E-2; n = 1.
Experiment [14] relates to EPHA5. Conditions: read-out: apparent Kd; compound concentrations: 100 nM and 1000 nM (sheet 'Samples'), CATDS: 4.6938657100171297E-2; n = 1.
For experiment [15], the system named is EPHB2. The conditions noted are these: read-out: apparent Kd; compound concentrations: 100 nM and 1000 nM (sheet 'Samples'), CATDS: 5.6373238091853198E-2; n = 1.
The subject of experiment [16] is EPHB4. The conditions noted are these: read-out: apparent Kd; compound concentrations: 100 nM and 1000 nM (sheet 'Samples'), CATDS: 6.1848145802902502E-2; n = 1.
For experiment [17], the system named is ERCC2. The conditions noted are these: read-out: apparent Kd, compound concentrations: 100 nM and 1000 nM (sheet 'Samples'), n = 1.
Experiment [18] relates to FER. The conditions noted are these: read-out: apparent Kd; compound concentrations: 100 nM and 1000 nM (sheet 'Samples'), CATDS: 6.7369227307756602E-2; n = 1.
Experiment [19] has as its system GSK3A. The conditions noted are these: read-out: apparent Kd; compound concentrations: 100 nM and 1000 nM (sheet 'Samples'), CATDS: 4.87406111355713E-2; n = 1.
For experiment [20], the system named is PIK3CB. Conditions: read-out: apparent Kd; compound concentrations: 100 nM and 1000 nM (sheet 'Samples'), CATDS: 5.9648096714639699E-2; n = 1.
The test system of experiment [21] is PRKAA1. Conditions: read-out: apparent Kd; compound concentrations: 100 nM and 1000 nM (sheet 'Samples'), CATDS: 4.9195025679132399E-2; n = 1.
In experiment [22] the test system is PRKAG2. Conditions: read-out: apparent Kd; compound concentrations: 100 nM and 1000 nM (sheet 'Samples'), CATDS: 5.0151658649726198E-2; n = 1.
Experiment [23] has as its system RPS6KA6. The conditions noted are these: read-out: apparent Kd; compound concentrations: 100 nM and 1000 nM (sheet 'Samples'), CATDS: 5.82257386615097E-2; n = 1.
The subject of experiment [24] is TNK2. Conditions: read-out: apparent Kd, compound concentrations: 100 nM and 1000 nM (sheet 'Samples'), n = 1.
In experiment [25] the test system is CDKL5. Conditions: read-out: apparent Kd; compound concentrations: 100 nM and 1000 nM (sheet 'Samples'), CATDS: 0.29608844643475601; n = 1.
Experiment [26] concerns ERBB3. Conditions: read-out: apparent Kd; compound concentrations: 100 nM and 1000 nM (sheet 'Samples'), CATDS: 0.345701208148325; n = 1.
For experiment [27], the system named is MYLK3. The conditions noted are these: read-out: apparent Kd; compound concentrations: 100 nM and 1000 nM (sheet 'Samples'), CATDS: 0.366305815038865; n = 1.
The test system of experiment [28] is CIT. The conditions noted are these: read-out: apparent Kd; compound concentrations: 100 nM and 1000 nM (sheet 'Samples'), CATDS: 7.5521196037373797E-2; n = 1.
The subject of experiment [29] is CSNK1A1. The conditions noted are these: read-out: apparent Kd; compound concentrations: 100 nM and 1000 nM (sheet 'Samples'), CATDS: 4.0949734681157798E-2; n = 1.
Experiment [30] has as its system CSNK1D. Conditions: read-out: apparent Kd; compound concentrations: 100 nM and 1000 nM (sheet 'Samples'), CATDS: 7.5353596099526104E-2; n = 1.
Experiment [31] has as its system CSNK1E. Conditions: read-out: apparent Kd; compound concentrations: 100 nM and 1000 nM (sheet 'Samples'), CATDS: 5.67501120580748E-2; n = 1.
For experiment [32], the system named is DDR1. The conditions noted are these: read-out: apparent Kd; compound concentrations: 100 nM and 1000 nM (sheet 'Samples'), CATDS: 5.04347105241187E-2; n = 1.
Experiment [33] has as its system DDR2. The conditions noted are these: read-out: apparent Kd; compound concentrations: 100 nM and 1000 nM (sheet 'Samples'), CATDS: 3.97356163806874E-2; n = 1.
The subject of experiment [34] is MAPK14. Conditions: read-out: apparent Kd; compound concentrations: 100 nM and 1000 nM (sheet 'Samples'), CATDS: 0.113663446643848; n = 1.
Experiment [35] relates to MAPKAPK2. The conditions noted are these: read-out: apparent Kd; compound concentrations: 100 nM and 1000 nM (sheet 'Samples'), CATDS: 8.6501611072326803E-2; n = 1.
The subject of experiment [36] is NLK. Conditions: read-out: apparent Kd; compound concentrations: 100 nM and 1000 nM (sheet 'Samples'), CATDS: 4.75025353654299E-2; n = 1.
Experiment [37] relates to RIPK2. Conditions: read-out: apparent Kd; compound concentrations: 100 nM and 1000 nM (sheet 'Samples'), CATDS: 0.10770613005205; n = 1.
Where [38] appears, read: compound concentrations:100 nM and 1000 nM (sheet 'Samples').

As for `COc1cc(N2CCN(C(C)C)CC2)ccc1Nc1nc(Nc2ccc(F)cc2C(=O)NC[C@@H](O)CO)c2cc[nH]c2n1` [GSK1392956A], the potency estimated from few doses in experiment [1] was 0.415 µM; in experiment [2], 0.811 µM; in [3], 0.684 µM; in experiment [4] (setting [38]), 0.0504 µM; in [5] (setting [38]), 0.0921 µM; in experiment [6], 0.14 µM. For the same compound, the potency estimated from few doses in experiment [7] (setting [38]) is 0.531 µM; in experiment [8] (setting [38]), 0.188 µM; in [9] (setting [38]) it was 0.37 µM; in experiment [10] (setting [38]) it was 0.577 µM; in experiment [11] it was 0.053 µM.

As for `COc1ccc(Nc2nccc(N3CCC(NC(=O)C(C)c4ccc(Cl)cc4)C3)n2)cc1` (stereo not shown) [GSK1379735A], the potency estimated from few doses was 0.733 µM in experiment [12]; 1.41 µM in experiment [13]; 1.6 µM in experiment [14]; 1.02 µM in [15]; 0.846 µM in experiment [16]; 0.641 µM in experiment [17] (CATDS: 7.18018036860264E-2). Further, the potency estimated from few doses in experiment [18] is 0.719 µM; in [4] (compound concentrations: 100 nM and 1000 nM (sheet 'Samples'), CATDS: 6.1535147387706803E-2) it was 0.854 µM; in experiment [19] it was 1.44 µM; in [20] it was 0.91 µM; in [21], 1.41 µM; in [22] it was 1.34 µM. The potency estimated from few doses was 1.08 µM in experiment [8] (compound concentrations: 100 nM and 1000 nM (sheet 'Samples'), CATDS: 5.5106996532726202E-2); 1.06 µM in experiment [9] (compound concentrations: 100 nM and 1000 nM (sheet 'Samples'), CATDS: 5.55941477403585E-2); 0.956 µM in experiment [23]; 0.43 µM in experiment [10] (compound concentrations: 100 nM and 1000 nM (sheet 'Samples'), CATDS: 9.1910216493779603E-2); 0.479 µM in experiment [24] (CATDS: 8.5615413066405396E-2).

For the compound `COc1cccc(-n2ncc3c(N/N=C/c4ccc(F)cc4)ncnc32)c1` [GW817396X], the potency estimated from few doses in [25] is 2.11 µM; in [26] it was 1.52 µM; in experiment [27], 1.36 µM.

Consider `Nc1nccc(-c2c(-c3ccc(F)cc3)ncn2C2CCN(Cc3ccccc3)CC2)n1` [SB-219980], for which the potency estimated from few doses in [28] was 0.142 µM; in [29], 1.79 µM; in experiment [30] it was 0.143 µM; in experiment [31], 0.362 µM; in experiment [32] it was 0.584 µM; in experiment [33] it was 2.23 µM. In addition, the potency estimated from few doses was 0.0261 µM in experiment [17] (CATDS: 0.16888440143106601); 1.23 µM in experiment [5] (compound concentrations: 100 nM and 1000 nM (sheet 'Samples'), CATDS: 4.34774071226985E-2); 0.0536 µM in [34]; 0.814 µM in [7] (compound concentrations: 100 nM and 1000 nM (sheet 'Samples'), CATDS: 4.6959741652320801E-2); 0.0993 µM in experiment [35]; 0.77 µM in [36]. In addition, the potency estimated from few doses was 0.06 µM in experiment [37]; 0.0227 µM in [10] (compound concentrations: 100 nM and 1000 nM (sheet 'Samples'), CATDS: 0.18410889385923901); 0.0207 µM in experiment [24] (CATDS: 0.19568733735508301).
